This is an account of results in PubChem BioAssay AID2314 (National Center for Advancing Translational Sciences (NCATS), 2010).

Among all 300,000 compounds or so, about 37,000 (12%) were called active. The sample holds actives, similar compounds and a random draw of the others, so the mix is not that of the screen. Unmarked numbers belong to inactive results. Rule as the data show it: active = max response mostly above about 13% (no sharp cut-off); inactive = mostly below about 14%.

The assay in a line: Cycloheximide Counterscreen for Small Molecule Inhibitors of Shiga Toxin. Also: read at 38.3 µM for the half of the compounds with a filed dose; 0% is about no effect. To be noted: cell reporter, cycloheximide protein synthesis inhibition counterscreen; hits give high values.
As for `Cc1ccc(Cn2c(SCC(=O)N/N=C/c3ccccc3OCC(=O)O)nc3ccccc32)cc1`, the max response was 3.56%.

Take `Cc1ccc(CNC(=O)c2cccnc2Cl)cc1`: the max response is 6.44%. Regarding `Cc1cc(-c2ccc(C)c(S(=O)(=O)NCCCN(Cc3ccccc3)C(C)C)c2)on1`, the max response was -2.55%.

Regarding `C=CCn1c(SCC(=O)NCC2CCCO2)nc2sc(C)c(C)c2c1=O` (stereo not drawn), the max response is -2.05%.

As to `O=C(O)C1CCN(C(=O)OCc2ccccc2)CC1`, the max response is 40.2% (active).

With `O=C(COC(=O)c1ccc(F)cc1)Nc1nc2ccc([N+](=O)[O-])cc2s1`, the max response is 0.781%. Regarding `Cc1ccc(C(=O)Oc2ccc(C(=S)N3CCOCC3)cc2)cc1`, the max response is -3.19%. Regarding `CC(C)C[C@@H](N)c1nnc(SCC(=O)c2ccc(Cl)cc2)o1`, the max response was -2.64%. Regarding `COc1cccc(NC(=O)N2CCC(NC(=O)C(Cc3cccc(C)c3)NC(C)=O)CC2)c1` (stereo not drawn), the max response is -0.694%. As for `COc1ccc(OC)c(-c2c(=O)n(OCc3ccccc3Br)c3ccccc3[n+]2[O-])c1`, the max response is -4.9%. Turning to `CCOc1ccc(NC(=O)C(C)N2C(=O)c3ccccc3C2=O)cc1` (stereo not drawn), the max response is -2.64%. Consider `Cc1ccc(-c2nc(-c3cccnc3)sc2CC(=O)Nc2ccc(C)c(Cl)c2)cc1`, for which the max response is 8.82%.

For the compound `Cc1cc(C)c[n+](-c2nc3ccccc3nc2[N-]S(=O)(=O)c2cccs2)c1`, the max response was -0.756%. For `CN(CC(=O)Nc1ccccc1F)CC(=O)Nc1ccccc1Br`, the max response was 27.5%.

As for `Cc1ccc2nc(C)cc(N/N=C/c3ccc(F)cc3)c2c1`, the max response was -2.09%. Take `O=C(Cc1ccccc1)Nc1cccc(NC(=O)c2ccccc2)c1`: the max response was -0.775%. Regarding `Oc1oc(-c2ccccc2Br)nc1/C=N/c1ccccn1`, the max response is 34.5% (active). As for `CCOC(=O)Cc1csc(SCC(=O)NC(C)C23CC4CC(CC(C4)C2)C3)n1` (stereo not drawn), the figure is -2.6%.

With `COc1ccc(S(=O)(=O)N2CCCC(C(=O)NCCCn3ccnc3)C2)cc1OC` (stereo not drawn), the max response is -5.51%. For `COc1ccc(C(=O)NCc2nnc(SCCOc3ccccc3)n2C)cc1`, the max response was -1.69%.

`N#Cc1cccc(CN2CCC(=O)N(CCO)CC2)c1`: the max response was -1.61%. On to `COc1ccc(C(=O)NCCSc2ccccc2C)cc1`, for which the max response was 46% (active). As to `CC1CCN(c2oc(-c3ccccc3F)nc2C#N)CC1`, the max response is 28.8% (active). On to `CC(=O)c1nc2ccccc2n1Cc1ccccc1`, for which the max response is -1.93%. As for `O=C(Oc1ccc(-c2nc(-c3ccccn3)no2)cc1)c1ccccc1`, the max response is 31% (active). Regarding `COc1ccc(NC(=O)CN2C(=O)COc3ccc(S(=O)(=O)N4CCOCC4)cc32)c(OC)c1`, the max response was -3.45%. Then `COC(=O)c1ccc(NC(=S)NN2CCOCC2)cc1`, with 20.6% (active); and `CN(CCO)S(=O)(=O)c1ccc2c(c1)C(=O)c1cc(S(=O)(=O)N(C)CCO)ccc1-2`, with -1.96%; and `COc1ccccc1N(CC(=O)NC1CCCC1)C(=O)C1(C)CC(=O)N=C2C=CC(C)=CN21` (stereo not drawn), with -3.56%. Then `COc1cccc(CNC(=O)CCCC(=O)Nc2cccc([N+](=O)[O-])c2)c1`, with -3.22%; and `COc1ccc(C23NCCN2C(=O)c2ccccc23)cc1` (stereo not drawn), with -7.41%. As to `Cc1cccc(N(C(=O)c2csnn2)C(C(=O)NCc2ccccc2)c2ccncc2)c1` (stereo not drawn), the max response was -3.2%.

As for `Cc1cccc(NC(=O)NC2(C)CCS(=O)(=O)C2)c1` (stereo not drawn), the max response was 1.38%. As for `Cc1c(CCC(=O)O)c(=O)oc2c(C)c(OCc3ccccc3Cl)ccc12`, the max response is 1.9%. Consider `COc1ccc(CC(=O)Nc2c(C(N)=O)oc3ccccc23)cc1`, for which the max response is -1.28%. Take `O=[N+]([O-])c1cc([N+](=O)[O-])c2cccnc2c1O`: the max response was 5.27%. `C/C(=N\NC(N)=S)c1ccncc1`: the max response is -1.83%. As for `Cc1ccc2nc(-c3ccc(NC(=O)c4cccnc4)cc3)oc2c1`, the max response was 49.6% (active).

For `CCc1ccc(N(C(=O)c2csnn2)C(C(=O)NC2CCCCC2)c2ccncc2)cc1` (stereo not drawn), the max response was 8.95%. In the case of `CN(CC(=O)O)S(=O)(=O)c1ccc2oc3ccccc3c2c1`, the max response was 1.18%. Turning to `COc1cccc(NC(=O)Cn2c3ccc(F)cc3c3nc4n(c(=O)c32)CCS4)c1`, the max response is 4.56%. In the case of `Cc1ccc2nc(-c3ccncc3)cc(C(=O)Nc3ccc4c(c3)OCCO4)c2c1`, the max response was 7.28%. For the compound `CC(=O)n1cc([C@@H]2C=C(C(=O)N3CCN(Cc4ccc5c(c4)OCO5)CC3)O[C@H](OCc3ccc(CO)cc3)C2)c2ccccc21`, the max response is 0.854%. Then `COc1ccccc1-c1nnc(SCC(=O)N2CC(C)CC(C)C2)o1` (stereo not drawn), with 1.31%; and `O=C(c1cc(COc2ccc(F)c(F)c2)on1)N1CCOCC1`, with 42.1% (active); and `C[C@H](NC(=O)NCCc1ccccc1)C(=O)O`, with -6.82%. On to `O=C(CSc1ccc(-c2ccccn2)nn1)Nc1ccccc1`, for which the max response is 20% (active). With `CCN(C(=O)Cc1c(C(=O)O)n(CC)c2ccccc12)c1ccccc1C`, the max response was -1.37%.

In the case of `O=C(Cc1cccs1)Nc1nnc(C2CC2)s1`, the max response was 8.46%.

As for `COc1cc(N/C=C2\CC(=O)NC(C)=C2C#N)cc(OC)c1OC`, the max response is -2.39%. Consider `O=C(NC1CCCC1)C(c1c(F)cccc1Cl)N(C(=O)c1csnn1)C1CC1` (stereo not drawn), for which the max response was -1.83%. Then `O=C(Nc1nnc(-c2ccc(Cl)cc2)o1)c1ccccc1Br`, with 14.7%; and `O=C(OCC(=O)N1CCN(C(=O)c2ccco2)CC1)c1cccc(O)c1`, with 5.85% (active). As to `O=C(C1=C[C@H](c2ccc(C(F)(F)F)cc2)C[C@H](OCc2ccc(CO)cc2)O1)N1CCN(Cc2ccccc2)CC1`, the max response was -1.19%.

As for `COc1ccc(C(=O)O/N=C(\N)c2ccccn2)cc1[N+](=O)[O-]`, the max response was 59.4% (active).

As to `CC(=O)Oc1ccc(C)cc1N1C(=O)c2ccc(C(=O)O)cc2C1=O`, the max response was 6.31%. As to `Nc1c(C(=O)c2cccs2)sc2nsc(SCCN3CCCCC3)c12`, the max response is 24.4% (active). For the compound `Cc1nc(C)c(-c2csc(NCCc3ccccc3)n2)s1`, the max response is 13.4% (active). Then `COc1ccc(CC(NC(C)=O)C(=O)NC2CCN(C(=O)C3CC3)CC2)cc1OC` (stereo not drawn), with -7.16%; and `NC(=O)c1oc2ccccc2c1NC(=O)Cc1ccccc1`, with -2.17%. As to `CN1CCN(S(=O)(=O)c2ccc(NC(=S)NC(=O)C3CC3)cc2)CC1`, the max response was 1.23%.

For `O=C(Nc1cccc(C(F)(F)F)c1)c1ccc(N2CCNCC2)c([N+](=O)[O-])c1`, the max response is 0.923%.

Regarding `Cc1nn(C)cc1CNC(=O)Nc1ccc(Cl)cc1`, the max response is 21.8% (active). Then `COc1ccc(C(=O)Nc2ccc3nc(N4CCCCC4)cc(C)c3c2)cc1OC`, with -1.84%.

On to `OC(COc1ccc2ccccc2c1)CN1CCOCC1` (stereo not drawn), for which the max response was 24% (active). Turning to `N#Cc1cccc(Nc2c3c(nc4ccccc24)CCCC3)c1`, the max response is -8.08%. On to `O=C(c1ccc(F)cc1)c1c[nH]c(C(=O)NCc2cccnc2)c1`, for which the max response was 0.811%. On to `[O-][n+]1onc2c1CCc1[nH]c(-c3ccccc3)nc1-2`, for which the max response was -2.38%.

On to `Nc1nonc1-c1noc(-c2ccc(Br)o2)n1`, for which the max response was 1.8%. Then `COc1ccc(-n2cc(CN(C)Cc3n[nH]c(=O)[nH]3)c(-c3cccc(F)c3)n2)cc1`, with 4.9%; and `CCOc1cc2[nH]c(=S)n(Cc3ccc(C(=O)N4CCN(C)CC4)cc3)c(=O)c2cc1OCC`, with -1.74%; and `Cc1cn(C2OC[C@@H](O)[C@@H]2CO)c(=O)[nH]c1=O` (stereo partly drawn), with -1.7%. On to `O=c1oc2ccccc2c(CNc2ccccc2)c1[N+](=O)[O-]`, for which the max response was -2.06%. Regarding `COc1ccc(N2CCN(C(=O)CN3C(=O)COc4ccccc43)CC2)cc1`, the max response was -4.68%. On to `Cc1nonc1C(=O)N/N=C/c1ccc(O)cc1`, for which the max response was 37.3% (active). `N=c1oc2ccccc2cc1C(=O)N/N=C/c1ccccc1`: the max response is 46.7% (active).

Regarding `CCOC(=O)C1=C(N)N(c2ccc(C)cc2)C2=C(C(=O)CCC2)C1c1cccs1` (stereo not drawn), the max response was 5.25%.

As for `COC(=O)C1=CN(Cc2ccc(OC)c(OC)c2)C=C(C(=O)OC)C1c1cccs1`, the max response is 8.87%.

Regarding `Cc1cc(NC(=O)CSc2nc(C(C)C)nc3sc4c(c23)CCC(C)C4)no1` (stereo not drawn), the max response is -1.25%. As for `COCCCNC(=S)N(CCN(C)C)Cc1cc2cc3c(cc2[nH]c1=O)OCCO3`, the figure is 6.79%; as for `O=C(c1c(F)cccc1Cl)N1CCN(S(=O)(=O)c2ccc3c(c2)OCCCO3)CC1`, -1.76%.

Turning to `COc1ccc(CN(Cc2ccco2)S(=O)(=O)c2ccc(S(=O)(=O)N3CCCC3)cc2)cc1`, the max response was -2.84%. Turning to `COc1ccc(-c2nnc3n2CCCCC3)cc1`, the max response is -0.714%. On to `CCOc1ccc(N2CC(C(=O)NCc3ccccn3)CC2=O)cc1` (stereo not drawn), for which the max response was -11.6%. With `CCCN1CCC(=O)N(C(CSc2ccc(OC)cc2)Cc2ccccc2)CC1` (stereo not drawn), the max response was 6.9%. Turning to `CCn1cc(C(=O)OCC(=O)Nc2cccc(C)c2)c(=O)c2ccc(C)nc21`, the max response is -2.42%. As to `Cc1cc(N)n2nc(-c3ccc(C(C)(C)C)cc3)cc2n1`, the max response is 46.8% (active). Take `Cc1nn(C)c(C)c1Sc1ccccc1N`: the max response is 1.39%. Then `Cc1nc(SCc2ccc(F)cc2)c([N+](=O)[O-])[nH]1`, with 12.6% (active).

Regarding `CCC(C(=O)Nc1ccc2c(c1)OCCO2)c1ccccc1` (stereo not drawn), the max response was 19.2% (active). In the case of `CCOC(=O)N1CCN(c2c(NCCN3CCN(c4ccccc4F)CC3)c(=O)c2=O)CC1`, the max response is -2.33%. As for `O=C(NCc1ccccc1Cl)c1ccc2c(=O)n(CC3CCCO3)c(=S)[nH]c2c1` (stereo not drawn), the figure is -1.12%; as for `Cc1ccc(NC(=O)CC2S/C(=N/N=C3\CCCc4ccccc43)NC2=O)cc1` (stereo not drawn), -4.9%.
